Cruzain inh Det – blocks cruzain activity in presence of Triton detergent; P25779; purified cruzain, Z-FR-AMC fluorescence, 0.01% Triton; Potency, µM, for the others: max response, negative = inhibition, hits mostly inhibitors; actives 0.43% (n = 200,000); AID 1478;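 note: plate controls were neutral wells for no effect and buffer without enzyme for full effect; nearly all actives have a fitted effect of over 40% in size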
Target sequence (P25779 123-467 limits assumed): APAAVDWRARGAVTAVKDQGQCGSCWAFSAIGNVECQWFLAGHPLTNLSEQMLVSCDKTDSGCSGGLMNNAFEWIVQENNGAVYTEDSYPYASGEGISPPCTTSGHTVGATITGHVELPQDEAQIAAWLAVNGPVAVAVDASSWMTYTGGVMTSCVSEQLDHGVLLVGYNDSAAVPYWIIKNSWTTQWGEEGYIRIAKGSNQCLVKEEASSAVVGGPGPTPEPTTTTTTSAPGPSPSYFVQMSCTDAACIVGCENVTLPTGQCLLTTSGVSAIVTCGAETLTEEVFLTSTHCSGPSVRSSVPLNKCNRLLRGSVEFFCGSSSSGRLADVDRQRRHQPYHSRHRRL
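15 min RT preincubation of 1.5 nM cruzain with compound, then 2 uM Z-FR-AMC added; kinetic AMC fluorescence, 60 s delta. Triton X-100 0.01%, pH 5.5.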
Cruzain noTriton – cruzain (T. cruzi) inhibition without detergent | P25779 | purified cruzain, Z-FR-AMC fluorescence, no detergent | Potency, µM, inactives show max response, negative = inhibition, hits mostly inhibitors | actives 2.3% (n = 200,000) | AID 1476;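 note: plate controls were enzyme without inhibitor for no effect and buffer without enzyme for full effect; nearly all actives have a fitted effect of over 40% in size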
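Detergent-free condition (0.00005% Triton X-100) in acetate buffer pH 5.5 with DTT. 1.5 nM enzyme and compound were pre-mixed 15 min, then 2 uM Z-FR-AMC substrate added; reaction progress from fluorescence change between first and third reads (60 s).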
Papain counter – papain (Carica papaya) inhibition counter-screen | shares compounds with Cruzain inh Det | purified papain, Z-FR-AMC fluorescence cleavage | Potency, µM, for the others: max response, negative = inhibition, hits mostly inhibitors | actives 41% (n = 410) | AID 2161;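 note: 0% = no-compound wells and -100% = no-enzyme wells; nearly all actives have a fitted effect of over 35% in size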
Target sequence (P00784 whole entry, looked up): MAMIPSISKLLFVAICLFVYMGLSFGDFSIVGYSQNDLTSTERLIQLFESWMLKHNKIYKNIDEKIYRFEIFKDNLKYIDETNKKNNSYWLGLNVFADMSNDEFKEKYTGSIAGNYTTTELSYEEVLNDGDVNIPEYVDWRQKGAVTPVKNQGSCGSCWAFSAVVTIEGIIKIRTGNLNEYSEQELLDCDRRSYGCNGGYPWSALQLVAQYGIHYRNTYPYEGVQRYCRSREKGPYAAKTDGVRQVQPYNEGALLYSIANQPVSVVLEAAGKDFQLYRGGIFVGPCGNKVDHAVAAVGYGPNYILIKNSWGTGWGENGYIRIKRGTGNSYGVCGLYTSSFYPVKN
Numbers without * were called inactive; u = inconclusive; x = not tested or not shown; ! = not confirmed by another sample. Shown are actives, neighbours in structure and some others; about 2.4% of the full set was active somewhere. Calls come from the whole dose curve; as a rule, active = well fitted curve in the direction sought with a large enough effect; inconclusive = small, poorly fitted or top-dose-only effect, or another doubt; inactive = no such curve, though single readings can be large; an effect the other way counts as inactive or inconclusive. Potency is the fitted concentration of half-maximal effect.

SMILES | Cruzain inh Det | Cruzain noTriton | Papain counter
COc1ccc(-c2cc(NCc3ccc(C)cc3)n3cnnc3n2)cc1 | -3% | 13% | x
O=C(O)c1c(Sc2ccccc2)c2cc(Cl)ccc2n1Cc1ccc(Cl)cc1 | 28µM* | u | 28µM*
Cc1oc2ncn(CC(C)C)c(=O)c2c1C(=O)N(Cc1ccccc1)C(C)C | 0% | 4% | x
N#Cc1nc(Nc2cccc(Br)c2)nc(NC2CCCC2)n1 | x | x | 1.3µM*
Cc1ccc2[nH]c(=O)c(CN(CCO)Cc3nnnn3Cc3ccco3)cc2c1 | x | x | 1%
Cc1cc(OCCn2c(CCNC(=O)C3CCCCC3)nc3ccccc32)ccc1Cl | 2.5µM* | -15% | -6%
CCCn1c(=O)c2sccc2n2c(CCCC(=O)Nc3ccc(Oc4ccccc4)cc3)nnc12 | 5% | u | x
CCNc1nc(C#N)nc(N2CCOCC2)n1 | x | x | 3.2µM*
O=C(O)c1ccc2c(c1)N(Cc1ccc(F)cc1Cl)C(=O)c1ccccc1S2 | -1% | u | x
CCC(C)NC(=O)c1ccc2nc(-c3cccs3)c(-c3cccs3)nc2c1 (configuration not stated) | x | x | -3%
N#CCCn1c(=O)c(-c2cccs2)nc2cnc(OCc3ccccc3)nc21 | 2% | 1% | x
O=C(NC1CCCC1)c1ccc2nc(-c3ccco3)c(-c3ccco3)nc2c1 | 14µM* | 5µM* | 14µM*
COc1ccccc1N1CCN(C(=O)CSc2nc(-c3ccc(C(C)C)cc3)no2)CC1 | 3% | u | x
Cc1cc(C)cc(OCCn2c(CCNC(=O)C3CCCCC3)nc3ccccc32)c1 | 1.8µM* | 1% | 2%
N#C/C(=C\c1ccc(-c2ccc(Cl)c(C(=O)O)c2)o1)c1nc2ccccc2[nH]1 | -3% | -5% | x
COc1ccc(C2NC(=O)NC(C)=C2C(=O)Nc2cc(C)cc(C)c2)c(OC)c1 (configuration not stated) | -5% | 10% | x
Cc1ccc(CSc2nc3c(c(=O)[nH]2)C(c2cccc(F)c2F)CC(=O)N3)cc1 (configuration not stated) | 5% | 1% | x
COc1ccc(-n2c(/C=C/c3cc(OC)c(OC)cc3OC)nc3cc4ccccc4cc3c2=O)cc1Cl | 1% | 19% | x
COc1ccc(OC)c(NC(=O)CCc2c(C)nc3c(c(C)nn3C(C)(C)C)c2C)c1 | -12% | u | x
O=C1N/C(=N\N=C\c2cccnc2)SC1Cc1ccc(SC(F)F)cc1 (configuration not stated) | 9% | -24% | x
CN(c1ccccc1)c1nc(C#N)nc(N2CCOCC2)n1 | x | x | 1.3µM*
Cn1c(N)c(C(=O)COC(=O)c2cc(-c3ccccc3)nc3ccccc23)c(=O)n(C)c1=O | 0% | u | x
Clc1ccccc1CNCCCSc1nnnn1-c1ccccc1 | -1% | -8% | x
CCCCN(CCCNC(=O)c1cc(Nc2ccc(OC)c(OC)c2)nc2ccccc12)Cc1ccccc1 | -9% | -3% | x
COC(=O)c1ccccc1NC(=O)C1CCCN(C(=O)c2cnn(-c3ccc(F)cc3)c2-n2cccc2)C1 (configuration not stated) | -2% | -11% | x
SMILES | Cruzain inh Det | Cruzain noTriton | Papain counter
Cc1cccc(OCCCn2c(CCNC(=O)C3CCCCC3)nc3ccccc32)c1 | 2µM* | -4% | 16µM*
CC(C)Oc1ccccc1/C=N/NC(=O)c1ccc(F)cc1 | -9% | -5% | x
CCCOC(=O)c1cccc(NC(=O)CSc2nnc3cc(C)c4ccccc4n23)c1 | 6% | 4% | x
Cc1cc(C)c2c(n1)sc1c(=O)n(-c3cc(Cl)ccc3C)nnc12 | 3% | 7% | x
CCOC(=O)c1cc(-c2ccccc2)sc1NC(=O)C(C)C | -14% | 4% | x
CCOc1ccc(/C=N/NC(=S)Nc2c(C)cccc2C)cc1 | -7% | -1% | x
O=C(NC1CC1)c1ccc2nc(-c3ccco3)c(-c3ccco3)nc2c1 | x | x | 32µM*
CCCn1c2ccc(F)cc2c2nnc(SCCN(CC)CC)nc21 | 4.5µM* | 4µM* | 25µM*
O=C(NCCc1nc2ccccc2n1CCCOc1ccccc1Cl)C1CCCCC1 | x | x | -17%
CCSc1nn(CC(=O)Nc2cccc(Cl)c2)c(N)c1S(=O)(=O)c1ccc(OC)cc1 | -2% | 5% | x
Cc1cc(C(=O)CSc2nnc(-c3ccco3)o2)c(C)n1CC1COc2ccccc2O1 (configuration not stated) | 1% | u | x
CCOc1ccc(NC(=O)c2ccc(CNc3c(NC4CCCCC4)c(=O)c3=O)cc2)cc1 | 0% | 4µM* | 8%
CC(=O)N1CCN(C(=S)c2ccc(-c3ccc(Cl)cc3)o2)CC1 | 8.9µM* | u | 16µM*
Cc1cccc(CNC(=O)Cn2nc(C)c3nn(-c4ccc(Cl)cc4)c(C)c3c2=O)c1 | 0% | -3% | x
CCCOc1ccc(C(=O)Nc2cc3c(cc2N2CCCCC2)n(C)c(=O)n3C)cc1 | 0% | -2% | x
COc1ccccc1N1CCN(c2ccc(=O)n(CC(=O)NCc3ccc(F)cc3)n2)CC1 | 2% | u | x
Cc1ccc(C)c(OCCn2c(CCNC(=O)C3CCCCC3)nc3ccccc32)c1 | 1.3µM* | 1% | 4%
O=C(CSc1nnc(CNC(=O)c2c(F)cccc2Cl)o1)Nc1cccc(F)c1 | -4% | -3% | x
Clc1ccccc1-c1nn2c(-c3cc(-c4ccccc4)n[nH]3)nnc2s1 | x | x | -8%
O=C1OC(/C=C/c2ccc(Cl)cc2)=NC/1=C/c1ccco1 | 2.5µM* | 16µM* | -15%
CCc1ccccc1N1CC(c2nc3ccccc3n2CC(C)C)CC1=O (configuration not stated) | -4% | 20% | x
Cc1cc(C)c(NC(=O)CSc2ncc(S(=O)(=O)c3ccc(C(C)(C)C)cc3)c(=O)[nH]2)c(C)c1 | 0% | u | x
Cc1cc(NC(=O)C2CCCN(S(=O)(=O)c3cn(C)cn3)C2)ccc1Br (configuration not stated) | -2% | 4% | x
NC(=O)Cn1c(=O)n(Cc2ccco2)c(=O)c2c3c(sc21)CCCCC3 | -3% | 7% | x
Cc1ccc(NC(=O)C2CCCN(c3nc4ccccc4s3)C2)c(C)c1 (configuration not stated) | -4% | 16% | x
SMILES | Cruzain inh Det | Cruzain noTriton | Papain counter
Cn1nc(-c2ccc(F)cc2)nc2c(=O)n(C)c(=O)nc1-2 | x | x | -4%
COc1cc(/C=C2\SC(=S)N(CC(=O)Nc3ccccn3)C2=O)cc(OC)c1OC | -13% | -2% | x
CCC1CCCCN1S(=O)(=O)c1cc2c3c(c1)CC(=O)N3CCC2 (configuration not stated) | -2% | -3% | x
O=C(NCCc1nc2ccccc2n1CCCCOc1ccccc1)C1CCCCC1 | x | x | 25µM*
COc1ccc(-c2cnnc(N/N=C/c3ccc(OC)c(OC)c3)n2)cc1 | -9% | 5% | x
CCCCNC(=O)Cn1c(SCc2cccc(C)c2)nc2ccncc21 | x | x | -15%
Cc1ccc(CN(Cc2cc3cc4c(cc3[nH]c2=O)OCCO4)Cc2nnnn2Cc2ccco2)cc1 | 20µM* | 11% | -26%
COC(=O)N/N=C/c1cc(Cl)cc(Cl)c1OCc1ccccc1 | -7% | -10% | x
Nc1ccc2c(c1)C(=O)C(=O)c1ccccc1-2 | 22µM* | u | 16µM*
Cc1ccc(CN2C(=O)C3(c4ccccc42)N(c2cccc(C(F)(F)F)c2)C(=O)CS3(=O)=O)cc1 (configuration not stated) | -9% | 13µM* | x
O=C(NCCCc1nc2ccccc2n1CCOc1ccccc1)C1CCCCC1 | x | x | 0%
CCSc1nnc(NC(=O)c2ccccc2)s1 | -2% | 5% | x
Cc1ccc(-c2onc(C)c2C)cc1S(=O)(=O)Nc1cccc(Cl)c1C | -5% | 14% | x
C[C@@H]1C[C@](C)(C(=O)c2ccc3c(c2)OCO3)C=C1c1ccc2c(c1)OCO2 | 1% | 5% | x

Bioassay records deposited in PubChem BioAssay by National Center for Advancing Translational Sciences (NCATS).
